Measurements as given in PubChem BioAssay AID588382 (National Center for Advancing Translational Sciences (NCATS), 2011).
The campaign covered roughly 1,300 compounds. About 150 (12%) were called active. Roughly 30% stayed inconclusive and do not appear here. The full list was thinned out, with actives kept by preference. A number with no mark means an inactive call. Calls follow the shape of the dose curve; as a rule, active = well fitted cell-killing curve with a large enough effect; inconclusive = small, poorly fitted or top-dose-only effect, or effect the other way; inactive = flat fitted curve, though single readings scatter.

test: qHTS of small molecules that selectively kill Giardia lamblia: Hit Validation in HepG2 cytotox; conditions: cell viability; Potency: HepG2 cytotoxicity; series mostly up to 38.3 µM; activity change, negative = cytotoxicity: at the top concentration;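 also: compound exposure lasted overnight at 37 deg C; nearly all actives have a fitted effect of over 55% in size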;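 as to activity change, negative = cytotoxicity: viability measured as cellular ATP by ATPLite luminescence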
Excerpt: Giardia lamblia is a human pathogen afflicting impoverished nations, and the most common cause of outbreaks of diarrhea in the United States. Giardia has been classified by the CDC as a category B bioterrorism organism. The favored anti giardiasis drugs in the US are metronidazole or tinidazole, compounds that have undesirable side effects. Moreover, increasing resistance to drug regimes and recurrence are a concern. It is thus clear that alternative drug treatments are needed.
In a collaboration between the University of Maryland, College Park and the NIH Chemical Genomics Center, a bioluminescence Giardia viability assay based on the trophozoites' ATP content was developed. This assay is suitable for high throughput screening, and miniaturized the assay for compound screening in 1536-well plates. The goal of the project is to screen the Molecular Libraries Small Molecule Repository (MLSMR) for compounds that selectively kill Giardia trophozoites. This counterscreen looks at the toxicity of the compounds against the human HepG2 cell line.
NIH Chemical Genomics Center [NCGC]
NIH Molecular Libraries Probe Centers Network [MLPCN]
Assay Submitter (PI): Osnat Herzberg, University of Maryland, College Park, MD.
4 uL of HepG2 cells ae dispensed into white 1536-well plates. They are incubated overnight at 37 deg C and then 23 nL of compounds are transferred to the wells with a pintool. Plates are incubated overnight at 37 deg C. 2 uL of ATPLite is added and the plates are incubated for 15 min at room temperature before they are read on the ViewLux for luminiescence.
% is scaled to controls: 0 for no effect and ±100 for the full control effect; potency is read from the fitted curve at half-maximal effect.

Compound | Potency | activity change, negative = cytotoxicity [%]
O=C(Cc1csc(Nc2nc(=S)[nH]c3ccccc23)n1)NCCCN1CCN(c2ccccc2F)CC1 | 16.5 µM (active) | –
COc1ccc(-c2nc3c(=O)n(C)c(=O)nc-3n(C)n2)cc1 | 1.85 µM (active) | –
CC(=O)OCON[N+]([O-])=NC(C)C | – | 3.82
CC1(C)CC(N=c2cc(-c3ccccc3)oc3ccc(Cl)cc23)CC(C)(C)N1 | 8.26 µM (active) | –
COc1cc(/C=C/c2ccc3cccc(OC)c3n2)c(O)c([N+](=O)[O-])c1 | – | -0.206
Cc1ccc([C@@H]2CC=C(C(=O)O)[C@H](c3ccc(Cl)cc3)N2S(=O)(=O)c2ccc(C)cc2)cc1 | – | 8.99
c1csc(-c2ccc(N3CCOCC3)nn2)c1 | 6.56 µM (active) | –
Cc1ccc(S(=O)(=O)N2[C@@H](c3cccc(Cl)c3)C(C(=O)O)=CC[C@H]2c2cccc(Cl)c2)cc1 | – | 6.73
Cc1nc2c(N=Nc3ccccc3F)c(N)nn2c(N)c1C#N | – | 2.35
Cc1cc2[nH]c3c(c[n+](C)c4ccccc34)c2cc1C | 3.29 µM (active) | –
Cc1ccc(S(=O)(=O)N2[C@@H](c3ccccc3)C(C(=O)O)=CC[C@H]2c2ccc3c(c2)OCO3)cc1 | – | 7.58
CC(C)(C)C(=O)N1CCN(c2ccc(NC(=O)c3ccc([N+](=O)[O-])o3)cc2)CC1 | 6.56 µM (active) | –
Cc1nc2c(ccc3nc(NC(=O)c4ccc5c(c4)OCCO5)sc32)s1 | 1.85 µM (active) | –
O=C(Nc1ncccn1)c1ccc([N+](=O)[O-])o1 | – | 15.6
COc1ccc(-n2nc([N+](=O)[O-])c(=NC3CCN(Cc4ccccc4)CC3)n2O)cc1 | – | 19.3
O=c1c2c([N+](=O)[O-])cc([N+](=O)[O-])cc2nc2ccccn12 | – | 12.5
O=C1c2cc(F)ccc2-n2c1nc1ccccc1c2=O | 5.21 µM (active) | –
N#C/C(=C\c1ccc(O)c([N+](=O)[O-])c1)C(=O)NCc1ccccc1 | – | 14.5
S=C(NCCc1ccccc1)N/N=C/c1cccs1 | – | -10.3
N#Cc1sc(NCc2cccc(Cl)c2)nc1Cl | – | -3.86
Cc1c(N=Nc2ccc(O)cc2)c(=O)n(-c2ccccc2)n1C | – | 6.28
C=CCn1c(C)cc(C(=O)COC(=O)c2n[nH]c(=O)c3ccccc23)c1C | – | 4.65
Cc1nc(C)c(C(=O)Nc2ncc([N+](=O)[O-])s2)o1 | – | 11.4
O=C(/C=C/c1cccc([N+](=O)[O-])c1)c1ccco1 | – | 17.7
O=[N+]([O-])c1ccc(-c2nc(C(Cl)Cl)c3ccccc3n2)cc1 | – | 16.9

Compound | Potency | activity change, negative = cytotoxicity [%]
Cc1cc(C(=O)COc2cccnc2[N+](=O)[O-])c(C)n1Cc1cccs1 | – | 0.566
O=C(N/N=C/c1ccc([N+](=O)[O-])o1)c1cc(-c2ccc(-c3ccccc3)cc2)nc2ccccc12 | 2.61 µM (active) | –
NCCCn1c(C(=O)c2cc(Cl)c(N)c(Cl)c2)c2ccccc2[n+]1[O-] | – | -8.28
Cc1[nH]c2ccccc2c1C(=O)C(C)OC(=O)c1ccc([N+](=O)[O-])o1 (centres undefined) | – | 22.2
O=C(Nc1ccc2oc(-c3cccnc3)nc2c1)c1ccc([N+](=O)[O-])o1 | 13.1 µM (active) | –
Cc1ccc2nc(NC(=O)C3CCCN(S(=O)(=O)c4cnc[nH]4)C3)sc2c1 (centres undefined) | – | 13
NC(=O)c1ccc(Nc2ccc([N+](=O)[O-])cc2[N+](=O)[O-])cc1 | – | -4.24
CCN(CC)CCCC(C)Nc1c2ccc(Cl)cc2nc2ccc(OC)cc12 (centres undefined) | 4.65 µM (active) | –
CC12CCC(C(=O)Nc3ncc([N+](=O)[O-])s3)(OC1=O)C2(C)C (centres undefined) | – | -9.04
Cc1ccc([C@@H]2CC=C(C(=O)O)[C@H](c3ccccc3)N2S(=O)(=O)c2ccc(C)cc2)cc1 | – | 3.15
Cc1ccc(S(=O)(=O)N2[C@@H](c3ccc(F)cc3)C(C(=O)O)=CC[C@H]2c2cccs2)cc1 | – | 16.8
CC(=O)Oc1ccc2c(=O)c(Oc3ccccc3[N+](=O)[O-])coc2c1 | – | 7.74
COc1ccccc1-c1nnc(C2CCN(S(=O)(=O)c3cccc([N+](=O)[O-])c3)CC2)o1 | – | -11.8
O=[N+]([O-])c1cccc(-n2nnnc2CNCc2ccccc2)c1 | – | 4.65
Cc1ccc(S(=O)(=O)N2[C@@H](c3ccccc3F)C(C(=O)O)=CC[C@H]2c2cccc(C)c2)cc1 | – | 14.1
COc1cc2nc(N3CCN(c4cc(C)ccc4C)CC3)nc(N)c2cc1OC | 9.27 µM (active) | –
COc1ccc(N2CCCC2)c(NC(=O)c2ccc([N+](=O)[O-])o2)c1 | – | 14
Clc1ccc2c(N/N=C/c3ccccc3Br)ccnc2c1 | 14.7 µM (active) | –
CCOn1c(=O)c(-c2cccc([N+](=O)[O-])c2)[n+]([O-])c2ccccc21 | – | 1.56
Cc1ccc(S(=O)(=O)N2CC(C(=O)O)=CC[C@H]2c2ccc(Cl)cc2)cc1 | – | 12.5
Cc1nnc(SCc2ccc([N+](=O)[O-])cc2)[nH]c1=O | – | 13.3
O=C(Nc1nc2c(Cl)cccc2s1)c1ccc([N+](=O)[O-])o1 | – | -7.01
NC(=S)NN=C1CCCCCCCC1 | – | 0.789
O=[N+]([O-])c1ccc(/C=N/Nc2ncccc2[N+](=O)[O-])s1 | – | 4.72
